The source of these data is PubChem BioAssay (NCI).

Structures are written as SMILES. About 83,000 compounds went through this panel and 20% of them were active in at least one assay; those are over-represented in the sample as a whole.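 How to read the values: 0–100, growth inhibition (40 = 60% inhibited); 0, no net growth; -100 to 0, cell death (-40 = 40% of starting cells died; -100 = all dead).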 Values without a mark were called inactive. Calls of active or inactive are those of the source. Rule for the calls: active = growth percent below 10; inactive = the rest.

Holding throughout (assay): NCI-60 one-dose screen, 48 h (100 = growth as untreated, 0 = no growth, -100 = all killed)
In one assay the test system is 786-0 renal. Conditions: 10 µM unless noted.
For a further assay, the system named is DU-145 prostate. Conditions: 10 µM unless noted.
A further assay concerns MDA-MB-231 breast. To be noted: 10 µM unless noted.
The next assay deals with SF-268 CNS. Conditions: 10 µM unless noted.
For the next assay, the system named is SF-539 CNS. To be noted: 10 µM unless noted.
In the next assay the test system is M14 melanoma. To be noted: 10 µM unless noted.
A further assay relates to HCT-15 colon. To be noted: 10 µM.
The test system of a further assay is SNB-19 CNS. Conditions: 10 µM unless noted.
Another assay has as its system UACC-62 melanoma. Conditions: 10 µM unless noted.
Another assay concerns SN12C renal. To be noted: 10 µM unless noted.
For another assay, the system named is ACHN renal. To be noted: 10 µM unless noted.
The subject of a further assay is MOLT-4 leukemia. To be noted: 10 µM.
For the next assay, the system named is OVCAR-8 ovarian. To be noted: 10 µM unless noted.
For a further assay, the system named is SK-OV-3 ovarian. To be noted: 10 µM unless noted.
The subject of a further assay is NCI/ADR-RES ovarian. To be noted: 10 µM unless noted.
A further assay deals with T-47D breast. To be noted: 10 µM unless noted.
The next assay concerns MDA-MB-435 melanoma. Conditions: 10 µM unless noted.
The subject of a further assay is SW-620 colon. Conditions: 10 µM unless noted.
A further assay deals with HCT-116 colon. Conditions: 10 µM unless noted.
The next assay deals with KM12 colon. To be noted: 10 µM unless noted.

As to `O=C(CCc1ccco1)NC1CCN(CC2(c3ccc(Cl)cc3)CCC2)CC1`, the growth was 20.4% in the assay with 786-0 renal; 24% in the assay on DU-145 prostate; -6.18% (active) with MDA-MB-231 breast; 22.1% in the assay on SF-268 CNS; 34.5% in the assay with SF-539 CNS; 10.3% in the assay on M14 melanoma. The growth with HCT-15 colon is 18.7%; in the assay with SNB-19 CNS, 15%; in the assay with UACC-62 melanoma, 17%; in the assay on SN12C renal, 5.58% (active); in the assay on ACHN renal, 13.8%; with MOLT-4 leukemia it was -11.7% (active). In addition, the growth with OVCAR-8 ovarian is 12.2%; in the assay on SK-OV-3 ovarian, 13.8%; with NCI/ADR-RES ovarian, 6.97% (active); with T-47D breast, 15.4%; in the assay with MDA-MB-435 melanoma, 4.28% (active); with SW-620 colon it was 14.7%. Also, the results for the growth in the assay with HCT-116 colon and with KM12 colon were 7.86% (active) and 1.4% (active), respectively.

On to `COc1ccc(C2=NN(c3ccccc3)C(c3sc(N(CCCl)CCCl)nc3Cl)C2)cc1` (stereo not drawn), for which the growth in the assay with 786-0 renal is 103%; with DU-145 prostate, 106%; with MDA-MB-231 breast it was 68.4%; with SF-268 CNS it was 86.8%; in the assay with SF-539 CNS, 104%; with M14 melanoma, 93.6%. Moreover, the growth in the assay with HCT-15 colon is 97.9%; in the assay with SNB-19 CNS it was 93.5%; in the assay on UACC-62 melanoma, 65.1%; in the assay on SN12C renal, 90.5%; in the assay with ACHN renal, 82.6%; with MOLT-4 leukemia it was 67.5%. In addition, the growth with OVCAR-8 ovarian was 87.8%; in the assay on SK-OV-3 ovarian, 75.9%; in the assay with NCI/ADR-RES ovarian, 95.7%; in the assay on T-47D breast, 69.5%; with MDA-MB-435 melanoma, 90.5%; in the assay with SW-620 colon, 92.5%. Moreover, the growth in the assay with HCT-116 colon was 67%; with KM12 colon, 81.4%.

With `OC1CCCCC1N1CCC(c2ccccc2)CC1` (stereo not drawn), the growth in the assay with 786-0 renal was 93.1%; in the assay on DU-145 prostate, 112%; in the assay on MDA-MB-231 breast, 119%; with SF-268 CNS, 106%; in the assay with SF-539 CNS it was 119%; in the assay on M14 melanoma, 106%. In addition, the growth with HCT-15 colon is 110%; in the assay on SNB-19 CNS, 117%; in the assay on UACC-62 melanoma, 115%; in the assay with SN12C renal, 109%; with ACHN renal, 109%; with MOLT-4 leukemia, 79.9%. In addition, the growth in the assay on OVCAR-8 ovarian is 103%; in the assay on SK-OV-3 ovarian it was 104%; with NCI/ADR-RES ovarian, 99.7%; in the assay with T-47D breast, 96.8%; in the assay on MDA-MB-435 melanoma, 100%; in the assay with SW-620 colon, 99.3%. Also, the growth is 94.5% with HCT-116 colon and 104% with KM12 colon.

With `ClCCN(CCCl)C(c1ccccc1)c1ccc(Cl)cc1` (stereo not drawn), the growth with 786-0 renal is 87.5%; in the assay with DU-145 prostate, 69.5%; with MDA-MB-231 breast, 75.7%; with SF-268 CNS, 61.5%; in the assay on SF-539 CNS, 71.7%; with M14 melanoma it was 90.4%. For the same compound, the growth was 82.9% with HCT-15 colon; 81.6% in the assay with SNB-19 CNS; 63.8% with UACC-62 melanoma; 41.1% in the assay with SN12C renal; 28.9% in the assay with ACHN renal; -3.35% (active) in the assay on MOLT-4 leukemia. Further, the growth in the assay on OVCAR-8 ovarian was 77.7%; in the assay with SK-OV-3 ovarian it was 109%; with NCI/ADR-RES ovarian it was 79%; with T-47D breast, 103%; in the assay on MDA-MB-435 melanoma it was 88%; in the assay with SW-620 colon it was 51.6%. Besides, the results for the growth in the assay on HCT-116 colon and in the assay on KM12 colon were 79.5% and 89.5%, respectively.

For `C[C@]12C[C@H](O)[C@H]3[C@@H](CCC4=CC(=O)CC[C@@]43C)[C@@H]1CC[C@@H]2O`, the growth in the assay with 786-0 renal is 107%; in the assay on DU-145 prostate it was 112%; in the assay with MDA-MB-231 breast, 103%; in the assay on SF-268 CNS it was 105%; in the assay with SF-539 CNS it was 99%; in the assay on M14 melanoma, 98.4%. The growth in the assay on HCT-15 colon is 100%; in the assay with SNB-19 CNS, 104%; in the assay on UACC-62 melanoma it was 98.5%; with SN12C renal it was 101%; with ACHN renal it was 101%; in the assay on MOLT-4 leukemia, 103%. Moreover, the growth is 114% with OVCAR-8 ovarian; 105% in the assay on SK-OV-3 ovarian; 104% in the assay with NCI/ADR-RES ovarian; 105% with T-47D breast; 101% in the assay with MDA-MB-435 melanoma; 107% in the assay with SW-620 colon. Further, the growth in the assay with HCT-116 colon is 101%; with KM12 colon it was 105%.

Regarding `CNC(=O)Oc1cccc(OC)c1`, the growth was 107% with 786-0 renal; 115% in the assay on DU-145 prostate; 93.3% in the assay on MDA-MB-231 breast; 118% with SF-268 CNS; 111% with SF-539 CNS; 107% in the assay with M14 melanoma. Besides, the growth in the assay with HCT-15 colon was 112%; in the assay with SNB-19 CNS, 103%; with UACC-62 melanoma it was 100%; with SN12C renal, 93.3%; with ACHN renal, 109%; in the assay with OVCAR-8 ovarian it was 108%. Besides, the growth was 118% in the assay with SK-OV-3 ovarian; 106% in the assay with NCI/ADR-RES ovarian; 108% in the assay on T-47D breast; 95.5% with MDA-MB-435 melanoma; 111% with SW-620 colon; 103% with HCT-116 colon. The growth in the assay with KM12 colon is 112%.

`CC[CH2][Pb]([CH2]CC)([CH2]CC)[O]C(=O)C(F)(F)F`: the growth in the assay on 786-0 renal is -98.6% (active); in the assay on DU-145 prostate, -100% (active); in the assay on MDA-MB-231 breast, -50.3% (active); with SF-268 CNS, -82.3% (active); in the assay on SF-539 CNS, -99.2% (active); with M14 melanoma, -91.6% (active). The growth was -88.2% (active) in the assay with HCT-15 colon; -83.2% (active) in the assay on UACC-62 melanoma; -79.3% (active) in the assay with SN12C renal; -100% (active) with ACHN renal; -27.8% (active) with MOLT-4 leukemia; -69.4% (active) with OVCAR-8 ovarian. Further, the growth with SK-OV-3 ovarian was -74.6% (active); in the assay with NCI/ADR-RES ovarian, -36.6% (active); in the assay on T-47D breast, -68.1% (active); in the assay with MDA-MB-435 melanoma, -97.1% (active); with SW-620 colon, -50.8% (active); in the assay with HCT-116 colon it was -95% (active). Further, in the assay on KM12 colon, the growth is -88.2% (active).

With `COc1ccc(NP2(=O)OCC(C)(N)CO2)cc1` (stereo not drawn), the growth was 101% with 786-0 renal; 102% with DU-145 prostate; 106% with MDA-MB-231 breast; 96.2% in the assay on SF-268 CNS; 100% in the assay with SF-539 CNS; 101% with M14 melanoma. The growth in the assay with HCT-15 colon was 89.3%; with SNB-19 CNS, 105%; in the assay with UACC-62 melanoma it was 99.9%; with SN12C renal it was 105%; in the assay with ACHN renal, 96.6%; in the assay with MOLT-4 leukemia, 82.2%. The growth was 101% in the assay with OVCAR-8 ovarian; 103% in the assay with SK-OV-3 ovarian; 98.2% with NCI/ADR-RES ovarian; 78.5% in the assay with T-47D breast; 108% in the assay on MDA-MB-435 melanoma; 105% in the assay on SW-620 colon. Moreover, the values for the growth in the assay with HCT-116 colon and in the assay with KM12 colon were 98.8% and 91.8%, respectively.
